Source: PubChem BioAssay AID652208 (Broad Institute, 2013)
Potency and affinity values are given separately. The source made the active and inactive calls.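 Rule for the calls: active = Loss of cell signal with fitted half-effect dose at or below twice the top valid tested dose; inconclusive = Poor fit, or flat fit from -70 to -30 percent; inactive = Half-effect above limit, rising signal, or flat within 30 percent.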

assay: viability loss in HEK293T cells – cell-based, cherry-picks, cytotoxicity control for HIV Vif inhibitor project, dose response (AID 652208); settings: CellTiter-Glo luminescence, 24 h; series mostly up to 26 µM

Compound | outcome
COC(=O)c1cc(Cl)c(NC(=O)c2cc3ccccc3o2)cc1OC | inactive
COc1cc(OC)cc(C(=O)N[C@H](C(=O)Nc2ccc3c(c2)OCO3)C(C)C)c1 | inactive
O=C(O)c1ccc(S(=O)(=O)c2ccc3c(c2)C(=O)N(c2ccc(Br)cc2)C3=O)cc1 | inactive
OC(CNCc1ccccc1Cl)COc1ccc(F)cc1 (stereo not drawn) | inactive
COc1ccc(CN2C3CCC2CC(NC(=O)c2cc(OC)c(OC)c(OC)c2)C3)cc1 (stereo not drawn) | inactive
COc1ccc(-c2csc(-c3cccnc3)n2)cc1C | inactive
COc1ccccc1Oc1coc2cc(OCC(N)=O)ccc2c1=O | inactive
O=C1c2ccccc2C(Nc2ccc(S(=O)(=O)N3CCOCC3)cc2)N1c1ccccn1 (stereo not drawn) | inactive
O=C(Nc1cnccn1)Nc1ccccc1Cl | inactive
Cc1ccc(C(=O)COC(=O)c2cc(=O)[nH]c3ccccc23)cc1C | inactive
COCCNC(=O)c1nn2c(C(F)(F)F)cc(-c3ccccc3)nc2c1Cl | inactive
CCOC(=O)C1(Cc2ccccc2)CCN(Cc2csc(C(C)=O)c2)CC1 | inactive
COc1cc(-c2cnc3c(NC=O)cc(-c4ccccc4)cn23)cc(OC)c1OC | inactive
CSc1ccc(CN(C)CC(=O)NCCc2ccccc2)cc1 | inactive
COc1c(Br)cc(Br)cc1/C=C1/C(=O)N=C(N)N1C | inactive
CCN1C(=O)c2cccc3c(S(=O)(=O)Nc4ccccc4O)ccc1c23 | inactive
CCOc1ccc(CC(=O)Nc2sc(Cc3ccccc3)c(C)c2C(N)=O)cc1OCC | inactive
Cc1cc(NC(=O)CSc2nc3ccccc3c(=O)n2-c2ccccc2)no1 | inactive
COc1ccc(C(=O)NC2CC3CCCC(C2)N3Cc2ccccc2)cc1OC (stereo not drawn) | inactive

Compound | outcome
C/C=C/c1ccc(OCCNCc2ccccc2)c(OC)c1 | inactive
O=C(Nc1cccc(-c2cc3ccccc3oc2=O)c1)c1ccc(Br)o1 | inactive
COc1ccc(NC(=O)Cn2nnc(C(=O)Nc3ccccc3C)c2N)cc1 | inactive
O=C(c1cc(COc2cccc3cccnc23)on1)N1CCC[C@H]1CO | inactive
CC(C)CN1C(=O)C(=O)N(CC(=O)c2ccc3c(c2)OCO3)C1=O | inactive
CNC(=O)c1ccc(NC(=O)c2cc(S(=O)(=O)N(C)C)ccc2N2CCCC2)cc1 | inactive
CCN(CC)C(=O)c1cccc(NC(=O)C2=COCCO2)c1 | inactive
O=c1sc(N2CCN(c3ccc(F)cc3)CC2)nc2ccsc12 | inactive
C=CCN1C(=O)/C(=C/c2ccc(-c3ccc(F)cc3)o2)SC1=S | inactive
COc1cc(-c2cc(=O)c3c(O)c(OC)c(OC)cc3o2)cc(OC)c1O | inactive
O=C(c1cc(-c2ccccc2O)on1)N1CCCCCC1 | inactive
CCOC(=O)C1(Cc2cccc(OC)c2)CCN(CCO)CC1 | inactive
O=C(O)/C=C/C(=O)Nc1cccc(C(F)(F)F)c1 | inactive
Cc1ccc2c(c1)N(CC(=O)NCC1CCCO1)C(=O)C(C(C)C)O2 (stereo not drawn) | inactive
N#CC(C(=O)NCCc1ccccc1)c1nc2ccccc2nc1N1CCOCC1 (stereo not drawn) | inactive
COc1ccc2cc(CCNS(=O)(=O)c3ccc(NC(C)=O)cc3)c(=O)[nH]c2c1 | inactive
COc1ccc(OC)c(NC(=O)c2cc3ccccc3cc2OC)c1 | inactive
Cc1ccc2c(COC(=O)c3ccccc3OC(F)F)cc(=O)oc2c1 | inactive
O=S(=O)(Nn1cnnc1)c1ccccc1 | inactive
